In the library only some 2.4% were active in any assay of this set; here they are far more common.
POLI inh: inhibitors of human DNA polymerase iota; Pol iota fluorescent replication assay, 10 min; 390,000 tested, 1% active; Potency, µM (highest dose often 115 µM), inactives show at the top dose activity, negative = inhibition, actives largely listed as inhibitors
Target sequence (Q9UNA4 whole entry, looked up): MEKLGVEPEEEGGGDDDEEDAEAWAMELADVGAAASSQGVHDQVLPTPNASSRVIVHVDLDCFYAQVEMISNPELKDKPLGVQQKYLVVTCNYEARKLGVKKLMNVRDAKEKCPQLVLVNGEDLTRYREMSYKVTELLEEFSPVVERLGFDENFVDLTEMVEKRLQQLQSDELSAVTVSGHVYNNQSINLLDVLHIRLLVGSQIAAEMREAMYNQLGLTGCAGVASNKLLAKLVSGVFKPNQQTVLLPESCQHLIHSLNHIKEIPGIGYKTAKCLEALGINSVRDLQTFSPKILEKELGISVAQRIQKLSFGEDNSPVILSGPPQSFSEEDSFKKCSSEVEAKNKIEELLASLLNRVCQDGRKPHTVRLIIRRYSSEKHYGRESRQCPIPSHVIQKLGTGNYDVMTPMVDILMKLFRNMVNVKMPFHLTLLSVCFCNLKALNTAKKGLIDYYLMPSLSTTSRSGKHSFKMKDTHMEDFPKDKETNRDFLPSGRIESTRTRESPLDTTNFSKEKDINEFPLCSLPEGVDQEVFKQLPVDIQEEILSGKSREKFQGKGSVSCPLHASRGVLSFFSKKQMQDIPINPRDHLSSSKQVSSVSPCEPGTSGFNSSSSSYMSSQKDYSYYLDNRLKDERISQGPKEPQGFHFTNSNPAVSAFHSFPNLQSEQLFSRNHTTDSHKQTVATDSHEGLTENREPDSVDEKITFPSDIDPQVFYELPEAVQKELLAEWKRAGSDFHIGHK
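Pol iota at 10 nM preincubated 15 min with compounds at room temperature; reaction started with fluorescent substrate, 50 nM final. Fluorescence read kinetically at 0 and 10 min; buffer-only wells as negative control.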
WRN helicase inh: inhibitors of human WRN helicase | WRN helicase unwinding, fluorescent forked duplex, kinetic | 360,000 tested, 0.46% active | AID 651768 | Potency, µM (doses to about 114 µM), inactives show at the top dose activity change, negative = inhibition, actives largely listed as inhibitors | Q14191; note: % is set by controls: 0 for no effect and ±100 for the full control effect; nearly all actives have a fitted effect of over 55% in size
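Primary qHTS, 1536-well format. 20 nM WRN + compound, 15 min RT; start with 100 nM forked fluorophore/quencher duplex, 2 mM ATP (final); kinetic read ex 525/em 598 nm.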
Pol eta inh: DNA polymerase eta (human) inhibition; Q9Y253; recombinant Pol eta, fluorescent DNA replication assay; Potency, µM (series often up to 114 µM), without a hit: at the top dose activity change, negative = inhibition, actives largely listed as inhibitors; 390,000 tested, 1.2% active; note: % is set by controls: 0 for no effect and ±100 for the full control effect
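Fluorescent replication assay: 50 nM final substrate added after a 15 min room-temperature compound preincubation with 10 nM enzyme. Signal taken at 0 min and again at 10 min.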
Pol kappa inh: inhibitors of human DNA polymerase kappa. 400,000 tested, 0.53% active. Q9UBT6. Potency, µM (titrated, usually from 107 µM), without a hit: top-dose activity, negative = inhibition, usual class: inhibitors. purified Pol kappa, fluorescent DNA synthesis assay, 10 min; note: % is set by controls: 0 for no effect and ±100 for the full control effect
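Kinetic fluorescence readout at 0 and 10 min followed reaction start with substrate at 50 nM final. Beforehand, enzyme (10 nM Pol kappa) stood 15 min with compound at room temperature; buffer-only wells were negative controls.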
POLB inh: blocks human DNA polymerase beta activity; Potency, µM (titrated, usually from 114 µM), without a hit: top-dose activity change, negative = inhibition, hits mostly inhibitors; 340,000 tested, 1.3% active; Pol beta primer extension/strand displacement, fluorescence kinetic; AID 485314; note: % is set by controls: 0 for no effect and ±100 for the full control effect
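Human Pol beta at 10 nM; strand-displacement substrate 50 nM final. Compound exposure 15 min at room temperature before start, reaction 10 min at room temperature.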
FEN1 inhibitor: inhibitors of human flap endonuclease 1; P39748; Recombinant FEN1 flap cleavage, fluorescence, 15 min; Potency, µM (titrated, usually from 114 µM), for inactives: at the highest dose activity change, negative = inhibition, actives largely listed as inhibitors; 390,000 tested, 0.35% active; AID 588795; note: % is set by controls: 0 for no effect and ±100 for the full control effect; nearly all actives have a fitted effect of over 65% in size
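Reaction started by adding substrate (50 nM final) to 10 nM enzyme after 15 min room-temperature compound preincubation. Reads at 0 and 15 min, with data normalized and fitted to a four-parameter Hill equation.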
* = called active by the depositor; [ ] = another dose, or the depositor's remark. Calls come from the whole dose curve; as a rule, active = well fitted curve in the direction sought with a large enough effect; inconclusive = small, poorly fitted or top-dose-only effect, or another doubt; inactive = no such curve, though single readings can be large; an effect the other way counts as inactive or inconclusive. Potency is the fitted concentration of half-maximal effect.

Results for COc1ccc(N2CCN(C(=O)CCn3c(=O)c4cccn4c4cccnc43)CC2)cc1 ?
POLI inh: 18%; Pol eta inh: -10%; Pol kappa inh: -18%; POLB inh: -2%; FEN1 inhibitor: 5%

Results for CCc1ccc(NC(=O)CC(c2ccc(C)cc2)N2Cc3ccccc3C2=O)cc1 (configuration not stated) ?
POLI inh: 7%; Pol eta inh: -14%; Pol kappa inh: -2%; POLB inh: 9%; FEN1 inhibitor: 3%

Results for CC(=O)c1cccc(NC(=O)C(C)OC(=O)c2ccc(S(C)(=O)=O)c([N+](=O)[O-])c2)c1 (configuration not stated) ?
POLI inh: -1%; Pol kappa inh: 7%; FEN1 inhibitor: -22%

What do the screens show for `CCOc1ccc(NC(=O)CN2C(=O)c3ccccc3Sc3ccc(C(=O)OC)cc32)cc1`?
POLI inh: 4%; Pol eta inh: inconclusive; Pol kappa inh: -1%[60.1 µM]; POLB inh: 79µM*; FEN1 inhibitor: -1%

How did CCN1C(=O)CC(c2ccccc2)CC1=O do in these assays?
POLI inh: 79µM*; WRN helicase inh: 3%; Pol eta inh: 5%; Pol kappa inh: 6%; FEN1 inhibitor: -1%

Results for Cc1no[n+]([O-])c1COc1cccc(/C=N/Nc2nncn2N)c1 ?
POLI inh: 20µM*; WRN helicase inh: 5%[11.6 µM]; Pol eta inh: -17%; Pol kappa inh: -11%; POLB inh: inconclusive; FEN1 inhibitor: -6%

Results for COc1ccc(-c2cc(=O)c3c(O)cc(O[C@H]4OC(COC5OC(C)C(O)C(O)[C@H]5O)C(O)C(O)C4O)cc3o2)cc1O (some centres not stated) ?
Pol kappa inh: 20µM*

How did Cc1nc2ccccc2c(=O)n1Cc1ccco1 do in these assays?
POLI inh: 31%; WRN helicase inh: -3%; Pol eta inh: -17%; Pol kappa inh: 3%; POLB inh: 89%; FEN1 inhibitor: 2%

What do the screens show for `CCc1cccc(C)c1NC(=O)C1CCN(S(=O)(=O)c2cccc3nonc23)CC1`?
POLI inh: 89µM*; Pol eta inh: -1%; Pol kappa inh: inconclusive; POLB inh: inconclusive; FEN1 inhibitor: 89µM*

How did O=c1c2ccccc2nc2n1CCC2 do in these assays?
POLI inh: 50µM*; WRN helicase inh: 22µM*; Pol eta inh: inconclusive; Pol kappa inh: -10%; POLB inh: 16%; FEN1 inhibitor: inconclusive

Results for CCN(CC)CCCNc1nc(-c2ccccc2)nc2ccccc12 ?
POLI inh: 13%; WRN helicase inh: -1%; Pol eta inh: -13%; Pol kappa inh: 3%; POLB inh: inconclusive; FEN1 inhibitor: -24%

Results for COC(=O)c1c(NC(=O)/C=C/C(=O)O)sc(C)c1-c1ccc(C(C)C)cc1 ?
POLI inh: 21%; WRN helicase inh: 10%; Pol eta inh: 79µM*; Pol kappa inh: -17%; POLB inh: -5%; FEN1 inhibitor: -1%

How did Cc1ccccc1CNC(=O)c1ccc2c(c1)N(Cc1ccccc1)CCS2 do in these assays?
POLI inh: 22%; Pol kappa inh: 8%; POLB inh: 27%; FEN1 inhibitor: -6%

What do the screens show for `CC(=O)Nc1cccc(C(=O)NCc2ccc3c(c2)CCN3C(C)=O)c1`?
POLI inh: 16%; Pol eta inh: -2%; Pol kappa inh: 7%[60.1 µM]; POLB inh: 2%; FEN1 inhibitor: -3%

Results for COc1ccc(C(=O)Nc2nnc(CC(=O)N/N=C/c3ccc(O)cc3O)s2)cc1 ?
POLB inh: 5µM*

What do the screens show for `COc1ccc(C(=O)N(Cc2ccco2)Cc2ccccc2F)cc1Cl`?
POLI inh: 3%; Pol eta inh: -17%; Pol kappa inh: 0%; POLB inh: 7%; FEN1 inhibitor: -6%

High-throughput results: PubChem BioAssay, National Center for Advancing Translational Sciences (NCATS)
